Test in all cases: DAPPL (digital affinity profiling via proximity ligation, sequencing); 10 mM Tris-HCl pH 7.5, 50 mM NaCl, 1 mM DTT, 4% glycerol, room temperature, 30 min; GST-TFs on glutathione beads, 16-mer random dsDNA library, 0.1% formaldehyde crosslink after washing; high values mean tight binding
The target of test [1] is T1, FLI1 (Homo sapiens, UniProt Q01543 1-452).
T1 sequence: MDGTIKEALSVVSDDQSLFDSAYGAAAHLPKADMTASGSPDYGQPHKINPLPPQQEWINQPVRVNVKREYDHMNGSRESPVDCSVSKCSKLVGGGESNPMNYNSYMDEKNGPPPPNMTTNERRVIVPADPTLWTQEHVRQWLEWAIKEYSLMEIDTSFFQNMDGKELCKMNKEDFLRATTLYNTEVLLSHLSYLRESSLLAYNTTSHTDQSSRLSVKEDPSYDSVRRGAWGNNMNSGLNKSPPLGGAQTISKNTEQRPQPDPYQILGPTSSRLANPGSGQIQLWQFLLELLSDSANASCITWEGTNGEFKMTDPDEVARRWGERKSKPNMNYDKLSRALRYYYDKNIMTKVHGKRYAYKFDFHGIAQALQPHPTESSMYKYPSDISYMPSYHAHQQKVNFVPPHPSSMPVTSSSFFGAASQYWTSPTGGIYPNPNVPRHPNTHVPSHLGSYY
The conditions noted are these: protein: recombinant; tags: N-terminal GST; dsDNA, one strand shown. In a few lines:
(§1)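 Sequencing on an Illumina NextSeq500 followed washing, crosslinking with 0.1% formaldehyde, proximity ligation (BsaI/T4 ligase, 1 h, 37 °C) and PCR amplification of pools that had been incubated for 30 min at room temperature with 200 nmole of a random double-stranded 16-mer DNA library in Tris/NaCl/DTT/glycerol buffer. Each pool held DNA-barcoded human transcription factors, expressed in yeast as GST fusions and captured on glutathione beads, plus a tag-only sample. Binding signal is a hexamer's read frequency for a factor divided by its frequency in the tag-only sample.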

Test [2] deals with T2, ELK1 (Homo sapiens, UniProt P19419 1-428).
T2 sequence: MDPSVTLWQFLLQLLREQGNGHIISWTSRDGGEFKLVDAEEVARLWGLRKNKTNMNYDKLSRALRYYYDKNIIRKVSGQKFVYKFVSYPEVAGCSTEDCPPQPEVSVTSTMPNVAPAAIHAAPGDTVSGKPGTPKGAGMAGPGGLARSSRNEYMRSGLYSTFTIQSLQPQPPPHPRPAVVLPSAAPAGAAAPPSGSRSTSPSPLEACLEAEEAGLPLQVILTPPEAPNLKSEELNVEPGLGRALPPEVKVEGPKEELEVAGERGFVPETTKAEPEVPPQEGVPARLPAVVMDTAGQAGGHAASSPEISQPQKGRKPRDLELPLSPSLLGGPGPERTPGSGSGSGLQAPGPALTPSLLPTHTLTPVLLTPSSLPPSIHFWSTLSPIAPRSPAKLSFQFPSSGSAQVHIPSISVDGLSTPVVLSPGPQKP
The conditions noted are these: protein: recombinant; tags: N-terminal GST; dsDNA, one strand shown. In a few lines: as §1

Test [3] addresses T3, GABPA (Homo sapiens, UniProt Q06546 1-454).
T3 sequence: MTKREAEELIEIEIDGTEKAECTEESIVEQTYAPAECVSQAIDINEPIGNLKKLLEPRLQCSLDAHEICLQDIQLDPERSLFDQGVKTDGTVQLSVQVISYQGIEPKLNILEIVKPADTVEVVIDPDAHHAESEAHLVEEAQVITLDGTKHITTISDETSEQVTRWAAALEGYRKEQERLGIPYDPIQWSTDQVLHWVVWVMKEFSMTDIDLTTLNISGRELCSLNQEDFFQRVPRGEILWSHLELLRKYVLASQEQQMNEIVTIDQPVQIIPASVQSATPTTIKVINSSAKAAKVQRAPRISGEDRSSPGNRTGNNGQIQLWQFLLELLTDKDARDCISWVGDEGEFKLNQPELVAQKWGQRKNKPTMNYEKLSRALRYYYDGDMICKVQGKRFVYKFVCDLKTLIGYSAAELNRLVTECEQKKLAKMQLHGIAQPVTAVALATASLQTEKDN
The conditions noted are these: protein: recombinant; tags: N-terminal GST; dsDNA, one strand shown. An outline of the steps:
as §1

For test [4], the target named is T4, ERG (Homo sapiens, UniProt P11308 1-479).
T4 sequence: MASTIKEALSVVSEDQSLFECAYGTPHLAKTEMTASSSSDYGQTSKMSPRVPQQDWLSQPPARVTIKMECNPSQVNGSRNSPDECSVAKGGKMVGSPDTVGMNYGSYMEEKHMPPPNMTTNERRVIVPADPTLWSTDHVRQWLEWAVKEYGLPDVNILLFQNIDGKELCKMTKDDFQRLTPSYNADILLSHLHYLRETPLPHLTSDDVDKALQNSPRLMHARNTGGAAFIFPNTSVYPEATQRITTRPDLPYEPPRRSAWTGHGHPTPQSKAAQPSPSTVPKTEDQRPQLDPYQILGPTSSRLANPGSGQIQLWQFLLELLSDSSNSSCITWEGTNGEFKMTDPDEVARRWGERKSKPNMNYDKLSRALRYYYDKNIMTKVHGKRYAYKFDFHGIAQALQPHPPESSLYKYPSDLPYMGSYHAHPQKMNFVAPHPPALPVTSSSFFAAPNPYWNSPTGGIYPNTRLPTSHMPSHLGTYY
The conditions noted are these: protein: recombinant; tags: N-terminal GST; dsDNA, one strand shown. In a few lines: as §1

Test [5] has as its target ELF1 (Homo sapiens, UniProt P32519 1-619). The conditions noted are these: protein: recombinant; tags: N-terminal GST; dsDNA, one strand shown. An outline of the steps:
as §1

For test [6], the target named is T5, EHF (Homo sapiens, UniProt Q9NZC4 1-300).
T5 sequence: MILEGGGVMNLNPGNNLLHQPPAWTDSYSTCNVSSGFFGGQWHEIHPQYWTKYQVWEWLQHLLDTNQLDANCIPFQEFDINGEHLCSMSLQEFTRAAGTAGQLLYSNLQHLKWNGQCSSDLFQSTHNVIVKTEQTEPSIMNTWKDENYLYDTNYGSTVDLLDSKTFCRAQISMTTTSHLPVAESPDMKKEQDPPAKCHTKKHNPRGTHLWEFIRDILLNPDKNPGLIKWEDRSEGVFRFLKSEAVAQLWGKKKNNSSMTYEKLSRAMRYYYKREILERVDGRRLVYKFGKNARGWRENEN
The following applies: protein: recombinant; tags: N-terminal GST; dsDNA, one strand shown. An outline of the steps: as §1

Test [7] has as its target SPI1 (Homo sapiens, UniProt P17947 1-270). The conditions noted are these: protein: recombinant; tags: N-terminal GST; dsDNA, one strand shown. An outline of the steps:
as §1

Test [8] deals with SPIB (Homo sapiens, UniProt Q01892 1-262). The conditions noted are these: protein: recombinant; tags: N-terminal GST; dsDNA, one strand shown. In a few lines:
as §1

In test [9] the target is T6, ELK3 (Homo sapiens, UniProt P41970 1-407).
T6 sequence: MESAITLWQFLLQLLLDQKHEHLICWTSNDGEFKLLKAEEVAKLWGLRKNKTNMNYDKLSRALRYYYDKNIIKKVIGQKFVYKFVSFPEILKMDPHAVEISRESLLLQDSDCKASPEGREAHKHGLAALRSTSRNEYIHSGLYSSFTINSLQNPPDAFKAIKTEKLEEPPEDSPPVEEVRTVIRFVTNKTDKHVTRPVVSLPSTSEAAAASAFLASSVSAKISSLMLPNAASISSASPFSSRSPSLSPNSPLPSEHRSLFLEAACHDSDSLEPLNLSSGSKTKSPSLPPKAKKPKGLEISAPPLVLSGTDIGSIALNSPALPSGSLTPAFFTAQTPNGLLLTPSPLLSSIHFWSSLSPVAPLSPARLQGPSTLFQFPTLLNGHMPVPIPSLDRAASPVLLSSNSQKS
The following applies: protein: recombinant; tags: N-terminal GST; dsDNA, one strand shown. In a few lines:
as §1

Test [10] concerns the target T7, FEV (Homo sapiens, UniProt Q99581 1-238).
T7 sequence: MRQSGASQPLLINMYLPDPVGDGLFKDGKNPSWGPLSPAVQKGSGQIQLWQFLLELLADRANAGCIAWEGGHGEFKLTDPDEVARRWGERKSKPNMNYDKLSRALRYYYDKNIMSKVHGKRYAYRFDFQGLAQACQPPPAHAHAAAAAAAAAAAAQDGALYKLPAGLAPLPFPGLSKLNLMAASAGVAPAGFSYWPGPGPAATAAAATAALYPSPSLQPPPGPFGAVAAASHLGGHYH
The conditions noted are these: protein: recombinant; tags: N-terminal GST; dsDNA, one strand shown. In a few lines: as §1

The target of test [11] is ETV5 (Homo sapiens, UniProt P41161 1-510). The conditions noted are these: protein: recombinant; tags: N-terminal GST; dsDNA, one strand shown. An outline of the steps: as §1
Chain of ETV5 (P41161 whole entry): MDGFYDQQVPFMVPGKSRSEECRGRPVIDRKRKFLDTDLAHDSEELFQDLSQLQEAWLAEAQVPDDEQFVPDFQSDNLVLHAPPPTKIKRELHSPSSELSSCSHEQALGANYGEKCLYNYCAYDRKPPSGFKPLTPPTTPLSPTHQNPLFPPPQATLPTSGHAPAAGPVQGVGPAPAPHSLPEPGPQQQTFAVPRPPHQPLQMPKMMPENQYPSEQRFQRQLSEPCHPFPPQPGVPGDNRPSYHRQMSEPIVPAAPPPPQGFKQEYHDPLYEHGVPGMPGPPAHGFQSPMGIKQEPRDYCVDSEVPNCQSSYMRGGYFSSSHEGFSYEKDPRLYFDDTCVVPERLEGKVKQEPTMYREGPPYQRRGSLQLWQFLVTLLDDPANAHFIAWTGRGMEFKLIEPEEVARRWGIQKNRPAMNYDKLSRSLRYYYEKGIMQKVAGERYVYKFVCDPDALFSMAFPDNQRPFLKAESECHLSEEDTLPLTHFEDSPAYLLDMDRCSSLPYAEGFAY
In test [12] the target is HSF1 (Homo sapiens, UniProt Q00613 1-529). The following applies: protein: recombinant; tags: N-terminal GST; chain copies: 3; dsDNA, one strand shown. An outline of the steps: as §1
Chain of HSF1 (Q00613 whole entry): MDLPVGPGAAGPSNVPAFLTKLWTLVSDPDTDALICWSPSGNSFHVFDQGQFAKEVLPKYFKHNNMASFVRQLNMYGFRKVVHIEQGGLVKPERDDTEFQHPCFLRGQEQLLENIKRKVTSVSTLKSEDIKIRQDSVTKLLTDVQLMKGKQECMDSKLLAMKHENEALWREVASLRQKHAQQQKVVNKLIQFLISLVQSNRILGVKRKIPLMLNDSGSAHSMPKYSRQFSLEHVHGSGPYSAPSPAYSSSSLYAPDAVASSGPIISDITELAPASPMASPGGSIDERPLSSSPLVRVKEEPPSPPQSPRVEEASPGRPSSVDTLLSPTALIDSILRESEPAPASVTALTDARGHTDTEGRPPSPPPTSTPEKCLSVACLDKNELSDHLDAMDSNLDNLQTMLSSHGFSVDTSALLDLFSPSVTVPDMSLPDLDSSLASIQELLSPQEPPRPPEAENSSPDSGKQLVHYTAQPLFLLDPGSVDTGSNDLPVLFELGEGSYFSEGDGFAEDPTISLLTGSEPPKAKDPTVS
The target in test [13] is T8, SPIC (Homo sapiens, UniProt Q8N5J4 1-248).
T8 sequence: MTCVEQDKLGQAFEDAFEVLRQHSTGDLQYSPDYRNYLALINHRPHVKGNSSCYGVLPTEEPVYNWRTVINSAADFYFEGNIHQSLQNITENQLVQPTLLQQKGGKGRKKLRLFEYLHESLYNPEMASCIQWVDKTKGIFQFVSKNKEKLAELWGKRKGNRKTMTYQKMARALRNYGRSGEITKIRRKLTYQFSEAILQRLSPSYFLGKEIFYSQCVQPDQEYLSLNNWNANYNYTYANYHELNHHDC
The following applies: protein: recombinant; tags: N-terminal GST; dsDNA, one strand shown. In a few lines: as §1

In test [14] the target is ELF4 (Homo sapiens, UniProt Q99607 1-663). The conditions noted are these: protein: recombinant; tags: N-terminal GST; dsDNA, one strand shown. An outline of the steps:
as §1

The target in test [15] is T9, ELK4 (Homo sapiens, UniProt P28324-2 1-405).
T9 sequence: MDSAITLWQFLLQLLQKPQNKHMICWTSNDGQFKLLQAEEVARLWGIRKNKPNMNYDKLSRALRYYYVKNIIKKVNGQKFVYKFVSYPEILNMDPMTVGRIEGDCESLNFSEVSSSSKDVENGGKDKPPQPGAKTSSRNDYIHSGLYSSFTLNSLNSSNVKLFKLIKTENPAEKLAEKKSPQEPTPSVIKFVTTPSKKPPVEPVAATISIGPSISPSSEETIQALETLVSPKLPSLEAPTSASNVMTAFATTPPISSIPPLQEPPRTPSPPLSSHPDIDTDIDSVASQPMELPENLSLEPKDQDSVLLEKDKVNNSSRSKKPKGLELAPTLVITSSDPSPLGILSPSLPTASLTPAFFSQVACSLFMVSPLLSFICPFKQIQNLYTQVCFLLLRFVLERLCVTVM
The following applies: protein: recombinant; tags: N-terminal GST; dsDNA, one strand shown. An outline of the steps: as §1

The target in test [16] is T10, ETV2 (Homo sapiens, UniProt O00321 1-342).
T10 sequence: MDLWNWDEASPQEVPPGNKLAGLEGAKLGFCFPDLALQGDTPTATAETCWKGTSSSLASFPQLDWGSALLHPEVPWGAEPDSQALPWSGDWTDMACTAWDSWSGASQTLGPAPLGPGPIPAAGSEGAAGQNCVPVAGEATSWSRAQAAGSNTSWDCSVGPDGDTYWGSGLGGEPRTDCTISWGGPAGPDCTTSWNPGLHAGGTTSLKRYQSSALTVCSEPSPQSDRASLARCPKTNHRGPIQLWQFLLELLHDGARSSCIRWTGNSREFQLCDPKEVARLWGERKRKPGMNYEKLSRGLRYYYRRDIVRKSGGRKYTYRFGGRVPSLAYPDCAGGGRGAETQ
The following applies: protein: recombinant; tags: N-terminal GST; dsDNA, one strand shown. An outline of the steps: as §1

For test [17], the target named is T11, ELF3 (Homo sapiens, UniProt P78545 1-371).
T11 sequence: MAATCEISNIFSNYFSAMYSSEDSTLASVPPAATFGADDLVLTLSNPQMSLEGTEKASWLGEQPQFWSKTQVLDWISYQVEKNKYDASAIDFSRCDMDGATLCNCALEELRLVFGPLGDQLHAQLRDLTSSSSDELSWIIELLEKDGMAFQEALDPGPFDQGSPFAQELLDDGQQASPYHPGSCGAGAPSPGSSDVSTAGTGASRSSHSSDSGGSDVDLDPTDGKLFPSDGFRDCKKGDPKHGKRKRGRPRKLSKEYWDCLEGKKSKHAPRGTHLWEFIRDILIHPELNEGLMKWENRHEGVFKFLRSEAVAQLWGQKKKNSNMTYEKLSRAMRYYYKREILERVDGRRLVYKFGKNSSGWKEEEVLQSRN
The following applies: protein: recombinant; tags: N-terminal GST; dsDNA, one strand shown. In a few lines:
as §1

The target of test [18] is ETV1 (Homo sapiens, UniProt P50549 1-477). The following applies: protein: recombinant; tags: N-terminal GST; dsDNA, one strand shown. An outline of the steps:
as §1

Chain of ETV1 (P50549 whole entry): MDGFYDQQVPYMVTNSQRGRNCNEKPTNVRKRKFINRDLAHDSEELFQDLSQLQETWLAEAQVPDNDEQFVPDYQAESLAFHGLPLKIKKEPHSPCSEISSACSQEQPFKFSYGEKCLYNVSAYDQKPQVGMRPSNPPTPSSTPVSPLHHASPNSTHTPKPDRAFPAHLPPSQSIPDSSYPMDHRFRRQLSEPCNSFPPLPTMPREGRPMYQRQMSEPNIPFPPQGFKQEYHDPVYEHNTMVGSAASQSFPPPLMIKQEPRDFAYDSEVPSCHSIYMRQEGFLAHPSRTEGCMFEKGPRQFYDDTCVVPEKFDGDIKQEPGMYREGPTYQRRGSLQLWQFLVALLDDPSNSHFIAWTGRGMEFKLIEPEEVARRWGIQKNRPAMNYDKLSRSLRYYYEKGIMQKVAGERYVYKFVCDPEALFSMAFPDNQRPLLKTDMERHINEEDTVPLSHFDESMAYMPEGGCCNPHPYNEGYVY
Chain of ELF1 (P32519 whole entry): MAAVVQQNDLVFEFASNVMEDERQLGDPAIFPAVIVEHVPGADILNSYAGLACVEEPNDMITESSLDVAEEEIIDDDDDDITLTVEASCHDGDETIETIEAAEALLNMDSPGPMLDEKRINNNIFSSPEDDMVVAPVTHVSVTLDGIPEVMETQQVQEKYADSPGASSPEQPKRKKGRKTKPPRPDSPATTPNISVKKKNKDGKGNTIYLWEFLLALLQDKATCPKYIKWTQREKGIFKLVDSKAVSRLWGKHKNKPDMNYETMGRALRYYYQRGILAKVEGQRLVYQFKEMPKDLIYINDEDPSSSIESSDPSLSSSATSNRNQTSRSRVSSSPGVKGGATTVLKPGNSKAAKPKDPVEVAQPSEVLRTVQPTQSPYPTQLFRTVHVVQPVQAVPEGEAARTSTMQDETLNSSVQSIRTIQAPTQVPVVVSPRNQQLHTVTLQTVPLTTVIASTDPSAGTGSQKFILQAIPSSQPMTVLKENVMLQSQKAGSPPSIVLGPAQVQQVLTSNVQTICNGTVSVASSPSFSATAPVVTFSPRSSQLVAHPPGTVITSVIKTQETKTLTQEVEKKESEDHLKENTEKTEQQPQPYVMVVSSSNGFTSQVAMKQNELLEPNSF
Chain of ELF4 (Q99607 whole entry): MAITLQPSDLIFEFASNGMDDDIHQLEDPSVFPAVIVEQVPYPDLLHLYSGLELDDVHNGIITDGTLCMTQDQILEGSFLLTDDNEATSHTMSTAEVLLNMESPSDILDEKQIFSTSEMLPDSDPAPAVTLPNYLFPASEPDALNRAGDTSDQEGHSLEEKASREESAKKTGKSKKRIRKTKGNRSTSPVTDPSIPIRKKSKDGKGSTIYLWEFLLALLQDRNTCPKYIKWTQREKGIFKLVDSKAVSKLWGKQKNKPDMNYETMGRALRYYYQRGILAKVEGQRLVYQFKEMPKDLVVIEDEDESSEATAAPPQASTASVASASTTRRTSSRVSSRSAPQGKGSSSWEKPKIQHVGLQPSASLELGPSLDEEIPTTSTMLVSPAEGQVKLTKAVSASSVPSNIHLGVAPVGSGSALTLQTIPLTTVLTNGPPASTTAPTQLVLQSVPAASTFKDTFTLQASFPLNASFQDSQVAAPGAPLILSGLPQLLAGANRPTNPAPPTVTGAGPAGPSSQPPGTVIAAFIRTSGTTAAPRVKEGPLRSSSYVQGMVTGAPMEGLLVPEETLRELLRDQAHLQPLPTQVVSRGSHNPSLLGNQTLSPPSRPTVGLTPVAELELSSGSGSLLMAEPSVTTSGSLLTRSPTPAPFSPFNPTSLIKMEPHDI
Chain of SPIB (Q01892 whole entry): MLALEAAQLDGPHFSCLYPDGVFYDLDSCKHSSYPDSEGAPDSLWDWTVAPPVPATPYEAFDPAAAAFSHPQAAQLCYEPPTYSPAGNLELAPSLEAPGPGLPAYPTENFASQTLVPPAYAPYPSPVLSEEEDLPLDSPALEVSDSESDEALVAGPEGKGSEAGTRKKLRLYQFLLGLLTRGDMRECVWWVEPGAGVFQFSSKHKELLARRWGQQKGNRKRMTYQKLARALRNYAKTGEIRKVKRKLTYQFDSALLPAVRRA

As to AGATGC, the binding signal in test [1] is 1.13 fold enrichment (6-mer frequency, TF over GST control); in [2], 1.14 fold enrichment (6-mer frequency, TF over GST control); in [3] it was 1.05 fold enrichment (6-mer frequency, TF over GST control); in test [4], 1.11 fold enrichment (6-mer frequency, TF over GST control); in [5] it was 1.04 fold enrichment (6-mer frequency, TF over GST control); in test [6], 1.08 fold enrichment (6-mer frequency, TF over GST control). In addition, the binding signal was 1.08 fold enrichment (6-mer frequency, TF over GST control) in test [7]; 1.09 fold enrichment (6-mer frequency, TF over GST control) in [8]; 1.01 fold enrichment (6-mer frequency, TF over GST control) in [9]; 1.05 fold enrichment (6-mer frequency, TF over GST control) in test [10]; 1.09 fold enrichment (6-mer frequency, TF over GST control) in [11]; 1.1 fold enrichment (6-mer frequency, TF over GST control) in test [12]. In addition, the binding signal is 1.11 fold enrichment (6-mer frequency, TF over GST control) in test [13]; 1.1 fold enrichment (6-mer frequency, TF over GST control) in [14]; 1.29 fold enrichment (6-mer frequency, TF over GST control) in test [15]; 1.01 fold enrichment (6-mer frequency, TF over GST control) in [16]; 1.09 fold enrichment (6-mer frequency, TF over GST control) in test [17]; 1.05 fold enrichment (6-mer frequency, TF over GST control) in test [18].
